Screens as filed in PubChem.
TGFb SMAD3 inh: qHTS for Inhibitors of TGF-b. AID 588855, 2011. 1.2% of 410,000 active. HepG2 CAGA-GFP TGF-b/SMAD3 reporter, GFP fluorescence, 18 h; TGF-beta stimulated, 500 pg/mL final. Potency, µM (highest dose often 46.1 µM), hits mostly inhibitors; note: nearly all actives have a fitted effect of over 65% in size
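TGF-beta reporter screen: HEPG2 CAGA-GFP, 1% FBS, 500 pg/mL TGF-beta final, 18 h; per-cell GFP summed per well; curves fitted and categorized by class.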
S2 tox: Viability Counterscreen for Primary qHTS for Inhibitors of ATXN expression | 0.49% of 400,000 active | S2 cells (HEK-293 line with an ATXN2-luciferase reporter) viability, CellTiter-Fluor protease fluorescence, 24 h | Potency, µM (doses to about 56.7 µM), most hits filed as cytotoxic | AID 651635, 2014; note: nearly all actives have a fitted effect of over 40% in size
HT1080 IDH1KD tx: qHTS for induction of synthetic lethality in tumor cells producing 2HG: qHTS for the HT-1080-IDH1KD cell line; AID 686971, 2013; Potency, µM (highest dose often 46.1 µM), actives largely listed as cytotoxic; 2% of 360,000 active; HT-1080 IDH1 knockdown viability, ATP luminescence, 48 h
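Using the IDH1-knockdown HT-1080 line run in the same batch and compound series as the NT line, viability after 48 h at 37 °C was determined by CellTiter-Glo luminescence and expressed as % activity.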
HepG2 viability: qHTS for Inhibitors of TGF-b: Cytotox Counterscreen. 0.76% of 410,000 active. Potency, µM (titrated, usually from 46.1 µM), hits mostly cytotoxic. HepG2 CAGA-GFP viability, ATP luminescence, 18 h. AID 588856, 2011
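CellTiter-Glo luminescence gave cytotoxicity after 18 hours at 37 degrees C. The cells were HepG2 CAGA-GFP in 1% FBS DMEM, stimulated with 500 pg/mL TGF-beta after compound addition. %Activity was normalised to no-cell wells (complete cell-killing) and DMSO (no toxicity), and curves were fitted and classified.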
ATXN2 expr inh: Primary qHTS for Inhibitors of ATXN expression; Potency, µM (highest dose often 57 µM), most hits filed as inhibitors; 0.72% of 360,000 active; HEK-293 ATXN2-luciferase reporter, luminescence, 24 h; AID 1745845, 2022; note: nearly all actives have a fitted effect of over 55% in size
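ATXN2-luciferase reporter cells (luciferase flanked by upstream and downstream ATXN2 gene portions) were treated 24 h at 37 °C with compounds at up to 57 uM. SteadyGlo luminescence gave expression; GF-AFC fluorescence gave viability.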
HT1080NT lethal: qHTS for induction of synthetic lethality in tumor cells producing 2HG: qHTS for the HT-1080-NT fibrosarcoma cell line | HT-1080-NT fibrosarcoma viability, CellTiter-Glo ATP luminescence, 48 h | Potency, µM (highest dose often 46.1 µM), most hits filed as cytotoxic | 1.6% of 360,000 active | AID 686970, 2013;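 note: NT is the 2HG producing partner of a matched IDH1 knockdown line; nearly all actives have a fitted effect of over 55% in size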
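HT-1080-NT; 750 cells/well; 5% FBS RPMI; 48 h compound, 37 degrees C; CellTiter-Glo luminescence; curve fitting and curve-class assignment.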
Large screens that a line does not name were inactive. This is a sample that favours compounds with a hit; in the whole collection about 3.9% have one here. Calls come from the whole dose curve; as a rule, active = well fitted curve in the direction sought with a large enough effect; inconclusive = small, poorly fitted or top-dose-only effect, or another doubt; inactive = no such curve, though single readings can be large; an effect the other way counts as inactive or inconclusive.

Cc1sc(-n2cccc2)c(C(C)NC(=O)Nc2cccc(C(F)(F)F)c2)c1C (stereo unspecified)	none (no result: TGFb SMAD3 inh, S2 tox, HT1080 IDH1KD tx, ATXN2 expr inh, HT1080NT lethal)
Nc1ccc(-c2nc3ccc(C(=O)O)cc3s2)cc1	HT1080 IDH1KD tx inconclusive, ATXN2 expr inh 1.41µM
Cn1cnc([N+](=O)[O-])c1Sc1ncnc2nc[nH]c12	S2 tox inconclusive, HT1080 IDH1KD tx 4.11µM, HT1080NT lethal 4.11µM
COc1ccc(C(=O)N2CCC3(CC2)c2ccccc2[C@@H](NC(=O)c2ccccn2)[C@@H]3OC)c(O)c1	none (no result: TGFb SMAD3 inh, HT1080 IDH1KD tx, HepG2 viability, ATXN2 expr inh, HT1080NT lethal)
CC(C)(C)NC(=O)CSc1nc2ccc(NC(=O)CSc3nnnn3Cc3ccccc3)cc2s1	TGFb SMAD3 inh inconclusive, HT1080 IDH1KD tx 16.4µM
O=C1Nc2cc(C(=O)NCCCN3CCCC3)ccc2S/C1=C\c1ccccc1	TGFb SMAD3 inh inconclusive, S2 tox inconclusive, HT1080 IDH1KD tx inconclusive, HepG2 viability 16µM (no result: ATXN2 expr inh)
Cc1cccc(Cc2c(C)nc3c(C(=O)NCc4ccco4)cnn3c2C)c1	TGFb SMAD3 inh 18µM, HT1080 IDH1KD tx inconclusive, HT1080NT lethal inconclusive
CCOc1ccccc1NC(=O)Nc1ccc2nc(N3CCN(C)CC3)cc(C)c2c1	TGFb SMAD3 inh inconclusive, HepG2 viability 7.9µM, ATXN2 expr inh inconclusive (no result: S2 tox, HT1080 IDH1KD tx, HT1080NT lethal)
CN(C)c1ccc(/C=C/c2ccccn2)cc1	none (no result: S2 tox, HT1080 IDH1KD tx, ATXN2 expr inh, HT1080NT lethal)
Cc1ccc(/C=N/NC(=O)c2cc(-c3ccc(C)o3)[nH]n2)cc1	HT1080 IDH1KD tx 21µM, HT1080NT lethal inconclusive
COc1ccc(NC(=O)Cn2c(SCc3ccc(C)cc3)nc3cccnc32)c(OC)c1	TGFb SMAD3 inh inconclusive (no result: S2 tox, HT1080 IDH1KD tx, ATXN2 expr inh, HT1080NT lethal)
C=C(C)[C@@H]1CC=C(CN2CCC(N3CCC(C(=O)N4CCCC4)CC3)CC2)CC1	HT1080 IDH1KD tx 20.6µM, HT1080NT lethal 18.4µM
COc1ccc(CC(=O)Nc2nc(-c3ccc(OC)c(OC)c3)cs2)cc1OC	S2 tox inconclusive, ATXN2 expr inh 22µM, HT1080NT lethal inconclusive
CC(C)(C)c1nc(SCC(=O)NCc2ccco2)c2ccccc2n1	none
COc1ccc(-c2csc(NC(=O)c3c(OC)cccc3OC)n2)cc1	HepG2 viability 14µM
CCC(C)NCCOCCOc1cc(C)c(Cl)c(C)c1 (stereo unspecified)	HT1080 IDH1KD tx 20.6µM, ATXN2 expr inh inconclusive, HT1080NT lethal 20.6µM
CCOc1ccc(N2C(=O)CC(N(CCc3ccc(S(N)(=O)=O)cc3)C(C)=O)C2=O)cc1 (stereo unspecified)	none
CCN(CCCNC(=O)c1ccc(Sc2ccc(Cl)cc2)c(NC(C)=O)c1)c1ccccc1	TGFb SMAD3 inh inconclusive (no result: S2 tox, HT1080 IDH1KD tx, ATXN2 expr inh, HT1080NT lethal)
Cc1ccc(-n2ccn(CC(=O)c3ccc(F)cc3)c(=O)c2=O)cc1C	none (no result: S2 tox, HT1080 IDH1KD tx, ATXN2 expr inh, HT1080NT lethal)
OC[C@H]1O[C@@H](n2cnc3c2NC=NC[C@@H]3O)C[C@H]1O	none (no result: TGFb SMAD3 inh, S2 tox, HT1080 IDH1KD tx, HepG2 viability, HT1080NT lethal)
CCc1ccccc1NC(=O)CN1CCCN(Cc2cc(C)ccc2C)S1(=O)=O	TGFb SMAD3 inh 18µM (no result: S2 tox, HT1080 IDH1KD tx, ATXN2 expr inh, HT1080NT lethal)
CCOc1ccccc1CNC(=O)c1cccn1-c1nnc(N2CCCCC2)s1	TGFb SMAD3 inh inconclusive (no result: S2 tox, HT1080 IDH1KD tx, ATXN2 expr inh, HT1080NT lethal)
CCn1nc(C)c(Br)c1C(=O)Sc1ccccc1Cl	TGFb SMAD3 inh inconclusive, HT1080 IDH1KD tx inconclusive, HT1080NT lethal 16.4µM
C(=N\Nc1nncc2ccccc12)/c1ccccn1	TGFb SMAD3 inh inconclusive, S2 tox inconclusive, HT1080 IDH1KD tx 5.17µM, ATXN2 expr inh inconclusive, HT1080NT lethal inconclusive
CCC1(C2CCN(Cc3ccccc3Cl)CC2)NC(=O)N(CC2COc3ccccc3O2)C1=O (stereo unspecified)	none (no result: TGFb SMAD3 inh, HT1080 IDH1KD tx, HepG2 viability, ATXN2 expr inh, HT1080NT lethal)
Cc1ccccc1NS(=O)(=O)c1cc2c(cc1C)N(C)CCO2	none
